Measured values taken from PubChem BioAssay (EPA / NIEHS).
Where “and” joins values, the source holds several entries; their conditions need not be identical. Equal values may be shown once. Calls of active or inactive are those of the source. Rule for the calls: active = hit-call score of the fitted dose curve at least 0.9, where 1 is the maximum; inactive = score below 0.9.

Test system: not listed separately
Assay: ATG_ERE_CIS: Attagene CIS-FACTORIAL HepG2 Assay for Estrogen Response Element (ERE) (AID 2282940)
Conditions: HepG2 ERE cis-reporter, Attagene RNA transcript; actives raise or lower the signal
In short: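 Fluorescence of capillary-separated, FAM-labelled reporter cDNA fragments indicates reporter mRNA levels in HepG2 cells exposed to chemicals for 24 h. Transient transfection with cis-regulated units; data fitted in both directions against DMSO.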

Compound	AC50	outcome
FC(F)(I)C(F)(F)C(F)(F)C(F)(F)C(F)(F)C(F)(F)I	19.2 nM (active)	–
Cc1oc(-c2ccccc2)nc1CCOc1ccc(C[C@H](Nc2ccccc2C(=O)c2ccccc2)C(=O)O)cc1	0.523 nM (active)	–
CN1CCN(c2ccccc2/C=C2\SCCN(c3ccc(Cl)c(Cl)c3)C2=O)CC1	–	inactive
CCc1nn(C2CCCCC2)c2cc(C3(C#N)CCC(C(=O)O)CC3)ccc12 (stereo unspecified)	2310 nM (active)	–
CCCCCCCCC(=O)O	–	inactive
CC(=O)NC1(c2cccc(F)c2)CCN(CC[C@@]2(c3ccc(Cl)c(Cl)c3)CN(c3ccccc3)C(=O)CO2)CC1	33000 nM (active)	–
CCCCCCCCCCCCc1ccccc1S(=O)(=O)O	–	inactive
CCCCCCC(=O)O	–	inactive
NCC(F)(F)C(F)(F)C(F)(F)C(F)(F)C(F)(F)C(F)(F)C(F)(F)F	–	inactive
O=[N+]([O-])c1ccc(O)cc1	–	inactive
CC(C)(C)c1cccc(C(C)(C)C)c1O	–	inactive
CCCCCCCC(=O)O	–	inactive
CCCCC[C@H](O)CC(=O)CCc1ccc(O)c(OC)c1	–	inactive
CCc1ccc(CCOc2ccc(CC3SC(=O)NC3=O)cc2)nc1 (stereo unspecified)	19.8 µM (active) and 41.4 µM (active)	–
CC(O)C(=O)O (stereo unspecified)	–	inactive
COCC(C)O (stereo unspecified)	–	inactive
CC(C)(C)c1ccc(O)c(C(C)(C)C)c1	–	inactive
CC[C@H](C)[C@@H](C(=O)O)n1sc2ccccc2c1=O	–	inactive

Test system: not listed separately
Assay: ATG_Ets_CIS: Attagene CIS-FACTORIAL HepG2 Assay for human Erythroblast Transformation Specific (ETS) (AID 2282941)
Conditions: HepG2 ETS cis-reporter transcription, actives raise or lower the signal
In short: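 HepG2 cells transfected with multiple cis-regulated reporter units measuring endogenous ETS-driven transcription, 24 h after dosing. Reporter mRNA quantified by RT-PCR with capillary electrophoresis; bidirectional fit relative to DMSO.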

Compound	outcome	AC50
CCCCC(CC)COC(=O)CCCCC(=O)OCc1ccccc1 (stereo unspecified)	inactive	–
FC(F)(I)C(F)(F)C(F)(F)C(F)(F)C(F)(F)C(F)(F)I	–	18.3 µM (active)
Cc1oc(-c2ccccc2)nc1CCOc1ccc(C[C@H](Nc2ccccc2C(=O)c2ccccc2)C(=O)O)cc1	inactive	–
CN1CCC[C@H]1c1cccnc1	inactive	–
COCC(C)OCC(C)O (stereo unspecified)	inactive	–
CN1CCN(c2ccccc2/C=C2\SCCN(c3ccc(Cl)c(Cl)c3)C2=O)CC1	inactive	–
CC(C)(C)CC(C)(C)c1ccc(O)c(-n2nc3ccccc3n2)c1	inactive	–
C[C@@H]1C[C@H]2[C@@H]3CCC4=CC(=O)C=C[C@]4(C)[C@@]3(F)[C@@H](O)C[C@]2(C)[C@@]1(O)C(=O)COP(=O)(O)O	inactive	–
CCc1nn(C2CCCCC2)c2cc(C3(C#N)CCC(C(=O)O)CC3)ccc12 (stereo unspecified)	inactive	–
N#C[C@@H]1CC(F)(F)CN1C(=O)CNC1CC2CCC(C1)N2c1ncccn1 (stereo partly specified)	inactive	–
CCCCCCCCC(=O)O	inactive	–
NC(=O)N(O)[C@@H]1C=C[C@H](Oc2cccc(Oc3ccc(F)cc3)c2)C1	inactive	–
CC(=O)CC(C)(C)O	inactive	–
CCCCCCCCCCCCCC[N+](C)(C)C	inactive	–
CC(=O)NC1(c2cccc(F)c2)CCN(CC[C@@]2(c3ccc(Cl)c(Cl)c3)CN(c3ccccc3)C(=O)CO2)CC1	–	51.9 µM (active)
CCCCCCCCCCCCc1ccccc1S(=O)(=O)O	inactive	–
Cc1cc(CCN2CCN(c3nsc4ccccc34)CC2)cc2c1NC(=O)CC2(C)C	inactive	–
CCCCCCC(=O)O	inactive	–

Compound	outcome	AC50
OC1CCC(C2CCCCC2)CC1 (stereo unspecified)	inactive	–
Cc1ccc(S(=O)(=O)O)c(C)c1	inactive	–
NCC(F)(F)C(F)(F)C(F)(F)C(F)(F)C(F)(F)C(F)(F)C(F)(F)F	inactive	–
O=[N+]([O-])c1ccc(O)cc1	inactive	–
CC(C)(C)c1cccc(C(C)(C)C)c1O	–	166 µM (active)
CCCCCCCC(=O)O	inactive	–
CCCCC[C@H](O)CC(=O)CCc1ccc(O)c(OC)c1	inactive	–
CCc1ccc(CCOc2ccc(CC3SC(=O)NC3=O)cc2)nc1 (stereo unspecified)	inactive	–
CC(O)C(=O)O (stereo unspecified)	inactive	–
CC(C)CCCCCCOC(=O)CCCCC(=O)OCCCCCCC(C)C	inactive	–
O=C1OC2(c3ccccc31)c1cc(Br)c(O)c(Br)c1Oc1c2cc(Br)c(O)c1Br	inactive	–
COCC(C)O (stereo unspecified)	inactive	–
CCCCCCCCCCCCCCCS(=O)(=O)Oc1ccccc1	inactive	–
Cc1cc(C)c(O)c(C)c1	inactive	–
C#C[C@]1(O)CC[C@H]2[C@@H]3CCC4=CC(=O)CC[C@@H]4[C@H]3CC[C@@]21C	inactive	–
CC(C)(C)c1ccc(O)c(C(C)(C)C)c1	inactive	–
Oc1cccc(O)c1	inactive	–
CC[C@H](C)[C@@H](C(=O)O)n1sc2ccccc2c1=O	inactive	–

Biological target: Hepatocyte nuclear factor 3-beta (Homo sapiens) (UniProt Q9Y261)
Sequence (Q9Y261 whole entry, looked up): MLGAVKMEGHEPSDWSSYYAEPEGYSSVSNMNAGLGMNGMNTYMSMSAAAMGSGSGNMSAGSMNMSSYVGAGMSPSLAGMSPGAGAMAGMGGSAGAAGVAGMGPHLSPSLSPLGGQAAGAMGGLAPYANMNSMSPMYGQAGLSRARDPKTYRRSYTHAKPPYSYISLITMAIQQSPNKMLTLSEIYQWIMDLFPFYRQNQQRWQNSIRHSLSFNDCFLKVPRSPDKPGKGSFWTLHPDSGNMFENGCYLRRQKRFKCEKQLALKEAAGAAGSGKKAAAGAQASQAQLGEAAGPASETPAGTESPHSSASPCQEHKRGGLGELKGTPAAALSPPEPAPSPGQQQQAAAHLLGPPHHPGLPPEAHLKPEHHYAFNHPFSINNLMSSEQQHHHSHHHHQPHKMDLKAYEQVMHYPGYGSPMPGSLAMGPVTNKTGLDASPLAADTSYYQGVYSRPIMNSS
Assay: ATG_FoxA2_CIS: Attagene CIS-FACTORIAL HepG2 Assay for human Forkhead box A2 (FOXA2) (AID 2282942)
Conditions: HepG2 cis-reporter transcription factor activity, 24 h; actives raise or lower the signal
In short: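 Endogenous transcription factor activity is captured via cis-element-driven reporter transcripts in transfected HepG2. Total RNA taken at 24 h post-dosing; labelled RT-PCR products resolved by capillary electrophoresis. Gain or loss fitted versus DMSO.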

Compound	outcome
FC(F)(I)C(F)(F)C(F)(F)C(F)(F)C(F)(F)C(F)(F)I	inactive
Cc1oc(-c2ccccc2)nc1CCOc1ccc(C[C@H](Nc2ccccc2C(=O)c2ccccc2)C(=O)O)cc1	inactive
CN1CCC[C@H]1c1cccnc1	inactive
COCC(C)OCC(C)O (stereo unspecified)	inactive
CN1CCN(c2ccccc2/C=C2\SCCN(c3ccc(Cl)c(Cl)c3)C2=O)CC1	inactive
CCCCCCCCC(=O)O	inactive
NC(=O)N(O)[C@@H]1C=C[C@H](Oc2cccc(Oc3ccc(F)cc3)c2)C1	inactive
CC(=O)NC1(c2cccc(F)c2)CCN(CC[C@@]2(c3ccc(Cl)c(Cl)c3)CN(c3ccccc3)C(=O)CO2)CC1	inactive
CCCCCCCCCCCCc1ccccc1S(=O)(=O)O	inactive
OC1CCC(C2CCCCC2)CC1 (stereo unspecified)	inactive
O=[N+]([O-])c1ccc(O)cc1	inactive
CC(C)(C)c1cccc(C(C)(C)C)c1O	inactive
CCCCC[C@H](O)CC(=O)CCc1ccc(O)c(OC)c1	inactive
CC(O)C(=O)O (stereo unspecified)	inactive
CCCCCCCCCCCCCCCS(=O)(=O)Oc1ccccc1	inactive
CC(C)(C)c1ccc(O)c(C(C)(C)C)c1	inactive
Oc1cccc(O)c1	inactive
